What follows are compounds tested on EPHB6.
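Note: kd values determined as follow-up on hits from a single-replicate KINOMEscan panel screen.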

Row | Compound | Kd [nM]
1 | CCc1nc(-c2cccc(N(C)S(=O)(=O)c3ccccc3)c2)c(-c2ccnc(Nc3ccc(N4CCN(C(C)=O)CC4)nc3)n2)s1 [GSK1645895] | 24
2 | CCc1nc(-c2cccc(C)c2)c(-c2ccnc(NC(=O)c3ccccc3)c2)s1 | 7600
3 | Cl.Cn1ccc(-c2cccc(Nc3ccnc4cc(-c5nccs5)ccc34)c2)n1 [GW525701] | 82
4 | O=C(Nc1n[nH]c2nc(-c3ccco3)c(Br)cc12)c1ccc(CN2CCCC2)cc1.O=C(O)[C@H](O)[C@@H](O)C(=O)O [SB-742352] | 160

The compounds below were run on ERBB2.

Row | Compound | Kd [nM]
5 | Cl.c1ccc(Cn2ccc3cc(Nc4ncnc5ccccc45)ccc32)cc1 [GW275568] | 14
6 | O=C(CCO)NCCn1ccc2ncnc(Nc3ccc(Oc4cccc(C(F)(F)F)c4)c(Cl)c3)c21 | 0.88
7 | Cl.O=S(=O)(c1cccc(F)c1)c1ccc(Nc2ncnc3cc(Br)sc23)cc1Cl [GSK306886] | 95
8 | Fc1cccc(COc2ccc(Nc3ncnc4cc[nH]c34)cc2Cl)c1 | 2.2
9 | Fc1cccc(COc2ccc(Nc3ncnc4nn5ccccc5c34)cc2Cl)c1 [GW689066] | 24
10 | Cn1ccc2ncnc(Nc3ccc(Oc4cccc(Cl)c4)c(Cl)c3)c21 | 1.2
11 | Fc1cccc(COc2ccc(Nc3ncnc4sc(-c5ccc[nH]5)cc34)cc2Cl)c1 [GW707818] | 100
12 | Oc1ccc2ncnc(Nc3ccc(OCc4ccccc4)cc3)c2c1 [GI262866] | 27
13 | CS(=O)(=O)CCNCc1ccc(-c2ccc3ncnc(Nc4ccc(OCc5ccccc5)c(Cl)c4)c3c2)o1.Cl [GW574783] | 2.8
14 | CS(=O)(=O)CCNCc1nc(-c2ccc3ncnc(Nc4ccc(OCc5cccc(F)c5)c(Cl)c4)c3c2)cs1.Cl [GW583340] | 5.9
15 | Cl.c1ccc(Cn2ncc3cc(Nc4ncnc5ccccc45)ccc32)cc1 [GW273749] | 11
16 | Cl.Fc1ccccc1COc1ccc(Nc2ncnc3ccc(-c4nnc(C(F)(F)F)o4)cc23)cc1Cl [GW424170] | 110
17 | OCCOCCn1ccc2ncnc(Nc3ccc(Oc4cccc(Cl)c4)c(Cl)c3)c21 | 2.9
18 | COc1cc2ncnc(Nc3ccc(OCc4ccccc4Br)c(Cl)c3)c2cc1OC.Cl [GI261590] | 17
19 | Clc1cc(Nc2ncnc3cc[nH]c23)ccc1OCc1ccccn1 | 9

What follows are compounds tested on ERBB4.

Row | Compound | Kd [nM]
20 | Cl.c1ccc(Cn2ccc3cc(Nc4ncnc5ccccc45)ccc32)cc1 [GW275568] | 140
21 | O=C(CCO)NCCn1ccc2ncnc(Nc3ccc(Oc4cccc(C(F)(F)F)c4)c(Cl)c3)c21 | 100
22 | O=c1cc(N2CCOCC2)nc2n(Cc3cccc(Cl)c3)ccn12 [GSK2296823] | > 10000
23 | Fc1cccc(COc2ccc(Nc3ncnc4cc[nH]c34)cc2Cl)c1 | 320
24 | Fc1cccc(COc2ccc(Nc3ncnc4nn5ccccc5c34)cc2Cl)c1 [GW689066] | 160
25 | Cn1ccc2ncnc(Nc3ccc(Oc4cccc(Cl)c4)c(Cl)c3)c21 | 74
26 | Fc1cccc(COc2ccc(Nc3ncnc4sc(-c5ccc[nH]5)cc34)cc2Cl)c1 [GW707818] | 560
27 | CS(=O)(=O)CCNCc1ccc(-c2ccc3ncnc(Nc4ccc(OCc5ccccc5)c(Cl)c4)c3c2)o1.Cl [GW574783] | 28
28 | CS(=O)(=O)CCNCc1nc(-c2ccc3ncnc(Nc4ccc(OCc5cccc(F)c5)c(Cl)c4)c3c2)cs1.Cl [GW583340] | 26
29 | Cl.c1ccc(Cn2ncc3cc(Nc4ncnc5ccccc45)ccc32)cc1 [GW273749] | 61
30 | OCCOCCn1ccc2ncnc(Nc3ccc(Oc4cccc(Cl)c4)c(Cl)c3)c21 | 77
31 | COc1cc2ncnc(Nc3ccc(OCc4ccccc4Br)c(Cl)c3)c2cc1OC.Cl [GI261590] | 27

From publication PMC5540273 (PLoS ONE, 2017)
